Screening data from PubChem BioAssay.
Sampled rows, rich in hits. Any-hit rate of the full collection: about 1.9%.
MsrA inhibitor: inhibits bovine methionine sulfoxide reductase A; 0.75% of 360,000 active; purified bovine MsrA, absorbance read-out; inhibition, % at 15.5 µM; in the data active = inhibition above about 4.5%;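 also: 0% = vehicle wells with enzyme and 100% = reference inhibitor wells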
MsrA act: activates bovine MsrA enzyme. AID 602163. purified bovine MsrA, absorbance read-out. activation, % at 10.6 µM. 0.3% of 360,000 active; in the data active = activation above about 7.5%;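 also: 0% = vehicle and 100% = reference activator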
PLC-beta3 inh: blocks human PLC-beta3 enzyme activity | Q01970 | Purified PLC-beta3, fluorogenic substrate, fluorescence | inhibition, % at 12.2 µM | 0.18% of 370,000 active | AID 720704;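 also: 0% = median of compound wells on plate and 100% = full blocker control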
Target sequence (Q01970 whole entry, looked up): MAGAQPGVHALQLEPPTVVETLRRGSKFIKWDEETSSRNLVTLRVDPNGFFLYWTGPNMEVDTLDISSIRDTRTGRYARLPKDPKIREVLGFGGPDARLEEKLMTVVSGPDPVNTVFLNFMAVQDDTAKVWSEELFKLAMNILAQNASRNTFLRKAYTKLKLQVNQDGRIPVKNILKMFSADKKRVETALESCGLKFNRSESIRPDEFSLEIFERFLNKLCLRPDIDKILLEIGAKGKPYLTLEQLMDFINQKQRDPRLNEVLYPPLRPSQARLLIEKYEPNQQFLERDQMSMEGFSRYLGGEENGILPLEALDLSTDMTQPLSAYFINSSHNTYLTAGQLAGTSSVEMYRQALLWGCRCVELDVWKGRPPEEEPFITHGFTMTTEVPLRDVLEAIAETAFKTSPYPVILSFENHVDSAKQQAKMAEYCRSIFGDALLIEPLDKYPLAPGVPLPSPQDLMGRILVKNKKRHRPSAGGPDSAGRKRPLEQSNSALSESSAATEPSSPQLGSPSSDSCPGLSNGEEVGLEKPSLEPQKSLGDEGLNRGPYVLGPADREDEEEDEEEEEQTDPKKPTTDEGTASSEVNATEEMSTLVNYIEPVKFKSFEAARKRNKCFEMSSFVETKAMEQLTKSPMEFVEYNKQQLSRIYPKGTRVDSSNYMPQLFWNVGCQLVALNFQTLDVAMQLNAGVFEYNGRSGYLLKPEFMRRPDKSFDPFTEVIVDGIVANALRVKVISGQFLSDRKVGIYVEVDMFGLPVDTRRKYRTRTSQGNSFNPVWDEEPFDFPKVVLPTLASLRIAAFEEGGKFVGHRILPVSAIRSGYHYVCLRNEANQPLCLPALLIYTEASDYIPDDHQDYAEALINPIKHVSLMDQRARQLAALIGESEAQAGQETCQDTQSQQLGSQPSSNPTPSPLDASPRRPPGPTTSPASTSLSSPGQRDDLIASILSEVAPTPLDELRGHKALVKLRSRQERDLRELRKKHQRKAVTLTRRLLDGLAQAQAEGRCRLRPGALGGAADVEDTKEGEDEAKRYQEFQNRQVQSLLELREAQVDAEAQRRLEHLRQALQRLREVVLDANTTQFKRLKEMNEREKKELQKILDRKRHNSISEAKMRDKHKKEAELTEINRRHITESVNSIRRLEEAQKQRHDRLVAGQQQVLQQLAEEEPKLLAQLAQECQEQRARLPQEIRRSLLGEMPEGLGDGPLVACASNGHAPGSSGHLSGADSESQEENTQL
PLC-gamma1 inh: inhibitors of human phospholipase C gamma1 | 0.84% of 370,000 active | inhibition, % at 12.2 µM | purified PLC-gamma1, fluorogenic substrate, fluorescence | P19174; in the data active = inhibition above about 9.5%
PLCgamma1 ctr: inhibits human PLC-gamma1 in PLC-beta3 counter-screen | shares compounds with PLC-gamma1 inh | purified PLC-gamma1, fluorogenic substrate, fluorescence | inhibition, % at 12.3 µM | 3.1% of 3,300 active; in the data active = inhibition above about 9.5%
PLCb3 confirm: human PLC-beta3 inhibition, confirmation | AID 743261 | inhibition, % at 12.3 µM | purified PLC-beta3, fluorogenic substrate fluorescence | 1% of 3,300 active | shares compounds with PLC-gamma1 inh
* hit, by the source's call; i = inactive; nt = no result given; ! = not confirmed by another sample. Rule as the data show it, unless noted: active = inhibition above about 11%; inactive = the rest.

SMILES	MsrA inhibitor	MsrA act	PLC-beta3 inh	PLC-gamma1 inh	PLCgamma1 ctr	PLCb3 confirm
CCN1CCN(CC(O)COc2ccc(Cl)cc2)CC1 (stereo unspecified)	0	-4	-2	-1	nt	nt
Cc1nccn1CCOc1ccccc1Cl	2	-2	1	10*	-6	-1
CN(C)S(=O)(=O)c1cccc(C(=O)NCCNC(=O)c2cccc(S(=O)(=O)N(C)C)c2)c1	0	0	-4	2	nt	nt
O=C(COC(=O)c1ccccn1)NCc1cccs1	-2	-5	-2	0	nt	nt
COC(=O)Cc1nnn2c1[C@H](C)[C@H](C(C)(C)C)OCC2	0	nt	2	3	nt	nt
Cn1cc(C(=O)Nc2ccc(F)c(Cl)c2)cn1	0	0	2	2	nt	nt
O=C(CSc1nc(=O)n(CCN2CCOCC2)c2c1CCCC2)Nc1cccc([N+](=O)[O-])c1	2	0	19*	3	-3	-2
CCn1c(=O)cc(OCC(=O)NCc2ccco2)c2ccccc21	0	-13	-5	12*	6	-1
Cc1cc(C(=O)CSc2n[nH]c(-c3ccccc3F)n2)c(C)n1Cc1cccs1	0	-4	3	10*	-9	-7
C/C=C/C(=O)OCC(=O)Nc1ccccc1Br	0	-5	0	9.6*	-6	-1
O=C(Nc1cnn(Cc2ccc(F)cc2)c1)C(c1ccccc1)c1ccccc1	0	1	8	10*	-5	0
COc1cc(C(=O)Nc2ccc(Br)cc2C(=O)c2cc(OC)c(OC)c(OC)c2)cc(OC)c1OC	2	-1	9	15*	-1	-8
CN(C)c1ccc(C=c2c3cc([N+](=O)[O-])ccc3n3c2cc(-c2ccccc2)[n+]3C)cc1	4	-4	9	5	nt	nt
CN1C2CC(OC(=O)C(CO)c3ccccc3)CC1C1OC12 (stereo unspecified)	nt	nt	-2	10*!	-2	-1
CCCCCn1c(C(C)NC(=O)CCC)nc2ccccc21 (stereo unspecified)	0	-3	14*	7	-6	-1
COc1ccc(N(C)C(=O)CCS(=O)(=O)c2cccc3nonc23)cc1	1	-1	11*	8	-4	0
COC(=O)C1CN(Cc2ccccc2)CCS(=O)(=O)N1Cc1ccccc1F (stereo unspecified)	nt	nt	4	-3	nt	nt
NC(=O)COC(=O)c1cccc(S(=O)(=O)N2CCCCC2)c1	0	-6	-8	0	nt	nt
CCOC(=O)C(NC(=O)c1ccccc1)(N1CCOCC1)C(F)(F)F (stereo unspecified)	-2	-13	4	10*	-3	-3
C=CCSC1=N/C(=C\c2cc(OCC)c(OC(C)=O)c([N+](=O)[O-])c2)C(=O)S1	2	-5	5	12*	2	-1
CC(/C=C/c1cccc([N+](=O)[O-])c1)=N\NC(=O)c1ccncc1	2	-6	1	13*	3	4
O=C1C2C(C(=O)N1/N=C/c1cc([N+](=O)[O-])ccc1O)C1C=CC2C12CC2 (stereo unspecified)	1	-4	-2	-1	nt	nt
Cc1cc(C)c(Nc2n[nH]c(=S)s2)cc1C	0	6	-1	1	nt	nt
CN(CCC1CCOCC1)C(=O)C1CCC(=O)N(CCc2ccccc2)C1 (stereo unspecified)	1	-5	1	9.7*	0	-51
Cc1ccc(/C=N/NC(=O)c2cccc(NC(=O)c3ccccc3C)c2)o1	1	1	-4	2	nt	nt
SMILES	MsrA inhibitor	MsrA act	PLC-beta3 inh	PLC-gamma1 inh	PLCgamma1 ctr	PLCb3 confirm
Cc1ccc(N2CC(C(=O)Nc3ccc(S(=O)(=O)N4CCCC4)cc3)CC2=O)cc1 (stereo unspecified)	0	-1	2	15*	-1	0
Nc1[nH]c(C(=O)c2ccc(Br)cc2)c(-c2c(F)cccc2F)c1C(=O)NCCc1c[nH]c2ccccc12	0	nt	-34	-28	nt	nt
Clc1ccc(Cn2ccc(-c3ccc4c(c3)OCO4)n2)cc1Cl	1	-4	12*	19*	7	9
Cc1ccc2nc(-c3cccc(Br)c3)c(Cc3ccsc3)n2c1	0	nt	-15	-14	nt	nt
CCOc1ccc(C(=O)c2cc([N+](=O)[O-])ccc2Cl)cc1	2	-3	15*	13*	-6	-3
CC(=O)NS(=O)(=O)c1ccc(N=NN2CCCCC2)cc1	2	-1	2	2	nt	nt
COc1ccccc1NC(=O)c1ccc2nsnc2c1	0	-3	-5	1	nt	nt
O=C(NCC1CCCCC1)c1cccc(S(=O)(=O)N2CCCC2)c1	0	-1	-6	1	nt	nt
C=CCn1c(SCC(N)=O)nnc1-c1ccc(C)cc1	nt	nt	1	2	nt	nt
O=C(CN1CCN(c2ccccn2)CC1)Nc1ccccc1	-1	-16	4	2	nt	nt
Cc1[nH]c2ccccc2c1CC(=O)Nc1ccc(Nc2cccnc2)c(-c2cc(F)cc(F)c2)c1	2	nt	-34	-19	nt	nt
O=C1c2cccc3c([N+](=O)[O-])ccc(c23)C(=O)N1c1ccc(Cl)cn1	0	1	-329	-195	nt	nt
COC(=O)[C@]12C[C@H](CC(=O)NCc3ccccc3)C(=O)N(Cc3ccc4c(c3)OCO4)C1=C[C@H](COCc1ccccc1)O[C@@H]2C	0	nt	1	-1	nt	nt
COc1ccc(CN2CCN(c3cc(C)nc4c5c(C)cc(C)nc5nn34)CC2)cc1F	1	-3	i	-397	nt	nt
COc1ccc([N+](=O)[O-])cc1NC(=S)NC(NC(=O)C(c1ccccc1)c1ccccc1)C(Cl)(Cl)Cl (stereo unspecified)	1	-2	8	12*	-4	-1
Cc1ccc(C(=O)Nc2ccc(Nc3ccccc3)cc2)cc1C	1	1	-26	-17	nt	nt
Cc1ccc(C(=O)OCC(=O)Nc2ccccc2C(F)(F)F)cc1S(=O)(=O)N1CCCCC1	2	-1	-4	9.8*	3	5
Oc1ccccc1C1OCC2(CO1)COC(c1ccccc1O)OC2 (stereo unspecified)	0	-3	3	0	nt	nt
O=C(N/N=C/c1ccccc1)c1cc(=O)[nH]c2ccccc12	1	-11	-25	-23	nt	nt
C=CCn1c(-c2csc(-c3ccc(Cl)cc3)n2)n[nH]c1=S	0	-1	8	9.8*	-11	-10
Cc1c(C(=O)OCC(=O)c2c(N)n(CC(C)C)c(=O)n(C)c2=O)oc2ccccc12	0	-4	46*	4	-6	-4
COc1c(OC(C)=O)ccc(/C=C/c2ccc3ccccc3n2)c1[N+](=O)[O-]	2	-3	6	14*	1	-21
O=C(c1cccn2c(=O)c3ccccc3nc12)N1CCN(c2ccccn2)CC1	2	-4	-121	-86	nt	nt
CCOC(=O)CCc1c(C)nc2ncnn2c1C	-1	0	2	3	nt	nt
O=C(NCCCN1CCOCC1)C(=O)NCCc1ccccc1	1	-3	5	12*	-4	0
